Assay outcomes deposited in PubChem BioAssay by National Center for Advancing Translational Sciences (NCATS).
KB-3-1 cytotox: qHTS assay for MDR1-selective chemotherapeutics: Primary screen using the parental adenocarcinoma cell KB-3-1. 400,000 compounds, 1.4% hits. Potency, µM (titrated, usually from 46.1 µM), hits mostly cytotoxic. KB-3-1 viability, CellTiter-Glo ATP luminescence, 72 h; note: % is set by controls: 0 for no effect and ±100 for the full control effect; nearly all actives have a fitted effect of over 60% in size
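Using CellTiter-Glo luminescence, growth of non-resistant KB-3-1 adenocarcinoma cells is assessed 72 h after pin-tool compound addition at 37 °C. Normalized responses across the concentration series yield fitted curves.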
SW480 rereplic: A quantitative high throughput screen for small molecules that induce DNA re-replication in SW480 colon adenocarcinoma cells | 340,000 compounds, 1.8% hits | AID 624297, 2012 | Potency, µM (top dose mostly 46.1 µM), inactives show at the top dose re-replication activation, hits mostly activators | SW480 DNA re-replication, Hoechst DNA content imaging, 48 h; note: % of control where 0% means no effect; nearly all actives have a fitted effect of over 55% in size
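First, 250 cells per well were seeded. Next, compound or vehicle (23 nL) was pinned in, plates sat 48 hr at 37 C. Finally Hoechst was added for 40 min before fluorescence scanning.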
KB-V1 cytotox: qHTS assay for MDR1-selective chemotherapeutics: Primary screen using the drug-selected MDR subline cells KB-V1. KB-V1 MDR cells viability, CellTiter-Glo, 72 h. Potency, µM (titrated, usually from 46.1 µM), hits mostly cytotoxic. 400,000 compounds, 3.4% hits. AID 1347076, 2019; note: % is set by controls: 0 for no effect and ±100 for the full control effect; nearly all actives have a fitted effect of over 60% in size
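KB-V1, DMEM (no phenol red) + 10% FBS; cpd pin-transferred, titration series; 72 h, 37 degrees C; CellTiter-Glo, luminescence. Data normalized, curve-fit.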
PTAP TSG101 blk: qHTS Assay for Iinhibitors of HIV-1 Budding by Blocking the Interaction of PTAP/TSG101; Tumor susceptibility gene 101 protein (Homo sapiens), Q99816; Fluorescence polarization, FITC-PTAP peptide / Tsg101 binding; Potency, µM (titrated, usually from 115 µM), for the others: at the top dose activity change, negative = inhibition, usual class: inhibitors; 340,000 tested, under 10 active; AID 493005, 2010; active = well fitted inhibition curve with a large enough effect in the main read-out, with a control signal flat, not every such curve was filed as active; inconclusive = small, poorly fitted or top-dose-only effect, or effect the other way, or a change in a side signal; inactive = no such curve, though single readings can be large or run the other way; note: % of control where 0% means no effect
Target sequence (Q99816 whole entry, looked up): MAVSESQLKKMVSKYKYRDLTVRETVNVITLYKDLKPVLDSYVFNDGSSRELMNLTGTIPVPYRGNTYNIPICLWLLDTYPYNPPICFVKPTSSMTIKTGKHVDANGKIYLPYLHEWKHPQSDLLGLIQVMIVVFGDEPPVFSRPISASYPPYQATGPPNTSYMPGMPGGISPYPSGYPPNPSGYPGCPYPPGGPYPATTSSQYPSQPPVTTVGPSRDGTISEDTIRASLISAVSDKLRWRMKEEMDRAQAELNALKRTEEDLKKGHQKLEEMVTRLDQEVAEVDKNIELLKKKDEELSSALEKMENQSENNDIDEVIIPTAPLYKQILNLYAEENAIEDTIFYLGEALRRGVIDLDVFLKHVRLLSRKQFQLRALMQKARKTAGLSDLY
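Tsg101 binding domain (10 uM final) was mixed with compound and a FITC-labeled PTAP peptide (50 nM final) in HEPES pH 7.5 buffer with NaCl, Tween 20, EDTA and TCEP; fluorescence polarization was read after 20 min at r.t.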
RGS4 inhibitor: Inhibitors of Regulator of G Protein Signaling (RGS) 4: qHTS; Transcreener GDP fluorescence polarization, RGS4-accelerated GTP hydrolysis; Regulator of G-protein signaling 4 (Homo sapiens), P49798; 390,000 compounds, 0.039% hits; Potency, µM (top dose mostly 114 µM), inactives show top-dose activity change, negative = inhibition, most hits filed as inhibitors; note: % is set by controls: 0 for no effect and ±100 for the full control effect; nearly all actives have a fitted effect of over 75% in size
Target sequence (P49798 whole entry, looked up): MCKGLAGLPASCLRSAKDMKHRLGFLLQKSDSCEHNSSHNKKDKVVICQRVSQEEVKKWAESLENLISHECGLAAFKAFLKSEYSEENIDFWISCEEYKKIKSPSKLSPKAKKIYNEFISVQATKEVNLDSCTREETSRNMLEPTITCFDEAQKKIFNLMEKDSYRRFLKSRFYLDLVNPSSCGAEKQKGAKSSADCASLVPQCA
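MLSMR compounds (23 nl, pin-transferred) preincubated 10 min at room temperature with a 500nM (2x) first reagent, then RGS4 at 900nM (2x) plus Transcreener GDP mix added; fluorescence polarization (620/688 nm) read before and after 90 min at 30 °C.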
MCF10A rereplic: A quantitative high throughput screen for small molecules that induce DNA re-replication in MCF 10a normal breast cells. MCF 10A DNA re-replication, Hoechst nuclear intensity, 48 h. 350,000 compounds, 2.9% hits. AID 624296, 2012. Potency, µM (top dose mostly 46.1 µM), for the others: top-dose activity, positive = re-replication, actives largely listed as activators; note: % of control where 0% means no effect; nearly all actives have a fitted effect of over 50% in size
Active calls of the source: *. In the library only some 6.6% were active in any assay of this set; here they are far more common. Unless noted, calls come from the whole dose curve; as a rule, active = well fitted curve in the direction sought with a large enough effect; inconclusive = small, poorly fitted or top-dose-only effect, or another doubt; inactive = no such curve, though single readings can be large; an effect the other way counts as inactive or inconclusive. Potency is the fitted concentration of half-maximal effect.

Screening COc1ccc(CCNCC(O)COc2cccc(Br)c2)cc1OC (centres undefined) returned KB-3-1 cytotox inactive, SW480 rereplic 2%, KB-V1 cytotox inactive, PTAP TSG101 blk -5%, RGS4 inhibitor -9% and MCF10A rereplic 8%.
CCS(=O)(=O)Nc1cccc(C2=NN(C(=O)c3ccco3)C(c3ccco3)C2)c1 (centres undefined) was read as KB-3-1 cytotox 8.2µM*, SW480 rereplic 13µM*, KB-V1 cytotox inactive, PTAP TSG101 blk -3%, RGS4 inhibitor -14% and MCF10A rereplic 13µM*.
Screening CCOc1ccc(C(=O)Nc2ccc(Cc3ccncc3)cc2)cc1Br returned KB-3-1 cytotox inconclusive, SW480 rereplic 16µM*, KB-V1 cytotox inactive, PTAP TSG101 blk -7%, RGS4 inhibitor 11% and MCF10A rereplic inconclusive.
`CC1CCN(C(=O)Nc2ccc3nc(-c4ccco4)c(-c4ccco4)nc3c2)CC1` gave KB-3-1 cytotox inactive, KB-V1 cytotox inconclusive and RGS4 inhibitor inconclusive.
`COc1ccc(C)cc1NC(=O)c1ccc2c(c1)N(Cc1cccc(Cl)c1)C(=O)c1ccccc1S2=O` (centres undefined) gave RGS4 inhibitor -1%.
For O=C(/C=C/c1cccs1)Nc1ccc(Br)cn1 the results were KB-3-1 cytotox 1.3µM*, SW480 rereplic inconclusive, KB-V1 cytotox 0.37µM*, PTAP TSG101 blk 5%, RGS4 inhibitor 7% and MCF10A rereplic inconclusive.
Screening CCc1ccc(S(=O)(=O)NCc2nc3cccnc3n2Cc2ccccc2Cl)cc1 returned RGS4 inhibitor -19%.
N#CC(C#N)=C(Nc1ccc(F)cc1)SCc1cccc(Br)c1 was read as KB-3-1 cytotox 10µM*, SW480 rereplic inconclusive, KB-V1 cytotox 9.2µM*, PTAP TSG101 blk -1%, RGS4 inhibitor -20% and MCF10A rereplic 3.3µM*.
COc1ccccc1N(CC(O)COc1ccc(C)cc1)S(=O)(=O)c1ccccc1 (centres undefined) was read as KB-3-1 cytotox inactive, SW480 rereplic -1%, KB-V1 cytotox inconclusive, PTAP TSG101 blk -3%, RGS4 inhibitor 13% and MCF10A rereplic inconclusive.
Screening CCOc1ccc(CNC(=O)c2ccc(Sc3ccc(C)cc3)c(N)c2)cc1OC returned RGS4 inhibitor 18%.
For CC(C)CC(C(=O)NCC1CCN(Cc2ccc(F)cc2)CC1)N1Cc2ccccc2C1=O (centres undefined) the results were KB-3-1 cytotox inactive, KB-V1 cytotox inactive and RGS4 inhibitor -18%.
`CCOc1cccc(C2C=C(c3ccc4c(c3)OCO4)NC(c3ccc(Br)cc3)N2)c1O` (centres undefined) gave KB-3-1 cytotox inconclusive, KB-V1 cytotox inactive and RGS4 inhibitor -3%.
`CCOC(=O)c1c(-c2cccs2)csc1NC(=O)C(C)(C)C` gave KB-3-1 cytotox inactive, SW480 rereplic -4%, KB-V1 cytotox 15µM*, PTAP TSG101 blk 0%, RGS4 inhibitor -26% and MCF10A rereplic 13µM*.
For COc1ccc(Cn2c(=O)c3oc4ccccc4c3n(Cc3ccccc3)c2=O)cc1 the results were RGS4 inhibitor 3%.
Cc1ccc(-c2cc(-c3ccccc3)c(C#N)c(Br)n2)cc1 was read as KB-3-1 cytotox inactive, KB-V1 cytotox inactive, PTAP TSG101 blk -8%, RGS4 inhibitor -8% and MCF10A rereplic inconclusive.
`O=C(Nc1nnc(COc2ccc(Cl)cc2)s1)c1ccc([N+](=O)[O-])cc1` gave KB-3-1 cytotox inactive, SW480 rereplic 1%, KB-V1 cytotox inconclusive, PTAP TSG101 blk -2%, RGS4 inhibitor 20% and MCF10A rereplic 8%.
Screening COc1ccc2c(c1)CCc1c(C(=O)Nc3cc(OC)c(Cl)cc3OC)noc1-2 returned KB-3-1 cytotox inactive, KB-V1 cytotox inactive and RGS4 inhibitor 6%.
For CC1C=CC(C)C(C(=O)c2ccccc2)C1C(=O)c1ccccc1 (centres undefined) the results were KB-3-1 cytotox inactive and KB-V1 cytotox inconclusive.
Screening O=C(CCN(CCO)Cc1ccccc1)Nc1ccc(Br)cc1 returned KB-3-1 cytotox inactive, SW480 rereplic 2%, KB-V1 cytotox 15µM*, PTAP TSG101 blk -10%, RGS4 inhibitor -7% and MCF10A rereplic 18%.
For O=C(NCC1CCCCC1)C1CCN(C(=O)NC2CCCCC2)CC1 the results were KB-3-1 cytotox inactive, SW480 rereplic 2%, KB-V1 cytotox 16µM*, PTAP TSG101 blk -3%, RGS4 inhibitor -1% and MCF10A rereplic 1%.
CCOC(=O)c1ccccc1NC(=O)CSc1ncc2c(n1)-c1ccccc1N(CC)S2(=O)=O was read as KB-3-1 cytotox inactive, KB-V1 cytotox inactive and RGS4 inhibitor -7%.
For O=C(NCc1ccccc1Cl)c1ccc2c(c1)N(Cc1ccccc1)C(=O)c1ccccc1S2 the results were RGS4 inhibitor -1%.
Screening COc1cc2nc(=S)n3[nH]c(CCn4nc(C)cc4C)nc3c2cc1OC returned KB-3-1 cytotox inconclusive, SW480 rereplic 13µM*, KB-V1 cytotox inconclusive, PTAP TSG101 blk -10%, RGS4 inhibitor -7% and MCF10A rereplic 3%.
For Clc1ccc(CNc2ccc(CNc3ncn[nH]3)cc2)cc1 the results were KB-3-1 cytotox inconclusive, SW480 rereplic 3%, KB-V1 cytotox 18µM*, PTAP TSG101 blk -4%, RGS4 inhibitor -12% and MCF10A rereplic 11%.
`CC1=NN(c2nc(-c3ccc(C)cc3)cs2)C(=O)C1N=Nc1ccccc1O` (centres undefined) gave KB-3-1 cytotox inactive, SW480 rereplic 0.73µM*, KB-V1 cytotox inactive, PTAP TSG101 blk -5%, RGS4 inhibitor 10% and MCF10A rereplic inconclusive.
`COc1ccc(-n2c(SCC(=O)NC3CCCCC3)nc3ccsc3c2=O)cc1` gave KB-3-1 cytotox inactive, SW480 rereplic -8%, KB-V1 cytotox 2.1µM*, PTAP TSG101 blk -2%, RGS4 inhibitor 6% and MCF10A rereplic 0%.
